Molecules are shown by their SMILES. Active and inactive are the calls of the source. Unless noted, how the calls were made is not given here.

This is an account of results in PubChem BioAssay.

Assay [1] in a line: compound effects on lung adenocarcinoma cell viability – A549, calcein-AM fluorescence, 48 h, basal, profiling panel (AID 1162). Further: test concentration not given here. Conditions: higher = more signal.
Assay [2] in a line: compound effects on differentiated 3T3-L1 adipocyte viability – cell-based, 3T3-L1 adipocytes, calcein-AM fluorescence, 48 h, basal, profiling panel (AID 1163). Further: test concentration not given here. The settings on record: 3T3-L1 adipocytes viability, higher = more signal.
The nature of assay [3]: compound effects on hepatocellular carcinoma cell viability – HepG2, calcein-AM fluorescence, 48 h, basal, profiling panel (AID 1164). Further: test concentration not given here. The settings on record: higher = more signal.
Assay [4] can be described thus: compound effects on multiple myeloma cell viability – MM1S, calcein-AM fluorescence, 48 h, basal, profiling panel (AID 1165). Further: test concentration not given here. Conditions: higher = more signal.
The nature of assay [5]: calcein-AM signal in unstimulated myeloma cells – cell-based, calcein-AM fluorescence, 48 h, PK04 Diversity Set, profiling panel (AID 1166).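 Further: cells grown under basal conditions without added stimulus; test concentration not given here.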 Conditions: RPMI8226 myeloma viability, higher = more signal.
Assay [6] in a line: JC-1 mitochondrial signal, unstimulated HepG2 cells – cell-based, JC-1 fluorescence, 24 h, 100 nL compound, profiling panel (AID 1167). Further: test concentration not given here. Conditions: HepG2 mitochondrial potential, higher = more signal.
Assay [7] in a line: JC-1 mitochondrial signal, unstimulated adipocytes – cell-based, JC-1 fluorescence, 3T3-L1 adipocytes, 24 h, 100 nL compound, profiling panel (AID 1168). Further: test concentration not given here. The settings on record: JC-1 mitochondrial fluorescence, higher = more signal, called active from +8 up or from −8 down.
Assay [8] is described as follows: JC-1 mitochondrial signal, unstimulated myeloma cells – cell-based, JC-1 fluorescence, RPMI8226, 24 h, 100 nL compound, profiling panel (AID 1169). Further: test concentration not given here. The settings on record: JC-1 mitochondrial potential fluorescence, higher = more signal.
Assay [9] can be described thus: JC-1 mitochondrial signal, unstimulated MM1S myeloma – cell-based, JC-1 fluorescence, 24 h, 100 nL compound, profiling panel (AID 1170). Further: test concentration not given here. Conditions: MM1S mitochondrial potential, higher = more signal.
A short description of assay [10]: resazurin metabolic signal in A549 cells – cell-based, resazurin fluorescence, 24 h, PK04 Diversity Set, profiling panel (AID 1171). Further: test concentration not given here. Conditions: A549 viability, higher = more signal, called active from +8 up or from −8 down.
Assay [11] in a line: resazurin metabolic signal in HepG2 cells – cell-based, resazurin fluorescence, 24 h, PK04 Diversity Set, profiling panel (AID 1172). Further: test concentration not given here. Conditions: HepG2 viability, higher = more signal. In general terms: Alamar Blue is a resazurin reagent that responds to reducing activity.
Assay [12] in a line: budding yeast growth changes without added modifier – OD600, strain BY4716, 24 h, basal condition, primary screen (AID 1173). The settings on record: S. cerevisiae BY4716 growth, OD600, 24 h; higher = more signal, called active from +8 up or from −8 down.
Assay [13] in a line: viability profiling in MM1S myeloma cells – cell-based, resazurin fluorescence, basal, 24 h, PK04 Diversity Set, profiling panel (AID 1174). Further: test concentration not given here. Conditions: higher = more signal, called active from +8 up or from −8 down.
Assay [14] has as its target Dihydroorotate dehydrogenase (quinone), mitochondrial (Plasmodium falciparum (isolate 3D7)) (UniProt Q08210). Nature of the assay: inhibition of P. falciparum DHODH – biochemical, C-terminal His tag, absorbance 600 nm, primary screen (AID 1175).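 Further: recombinant parasite enzyme with a five histidine tag at its C terminus; test concentration not given here.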 Conditions: PfDHODH enzyme, DCIP absorbance 600 nm; higher = more signal, called active from +8 up or from −8 down.
The nature of assay [15]: inhibition of PAO1 biofilm formation – strain PAO1, LB-PBS medium, absorbance 600 nm, primary screen (AID 1176). Further: test concentration not given here. The settings on record: P. aeruginosa PAO1 growth/biofilm, A600, 12 h; higher = more signal.
Assay [16] in a line: growth modulation of vineyard yeast isolate – strain RM11-1a, OD600, basal, 24 h, primary screen (AID 1177).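 Further: cultures grown under basal conditions with no added stressor; test concentration not given here.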 Conditions: S. cerevisiae RM11-1a growth, OD600, 24 h; higher = more signal, called active from +8 up or from −8 down.
The nature of assay [17]: growth of efflux-deficient E. coli DRC39 – strain DRC39, OD650, 24 h, E. coli filamentation inducers, primary screen (AID 1178).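 Further: growth measured as culture turbidity by optical density at 650 nm; test concentration not given here.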 Conditions: E. coli DRC39 acrAB, higher = more signal, called active from +8 up or from −8 down.
A short description of assay [18]: growth of efflux-deficient E. coli DRC39 – strain DRC39, OD650, 48 h, E. coli filamentation inducers, primary screen (AID 1179).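 Further: screen aims at cell division blockers that make cells filament.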 The settings on record: E. coli DRC39 delta-acrAB growth, higher = more signal, called active from +8 up or from −8 down.
The nature of assay [19]: viability profiling in RPMI8226 myeloma cells – cell-based, resazurin fluorescence, basal, 24 h, PK04 Diversity Set, profiling panel (AID 1180).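 Further: RPMI8826 multiple myeloma cell line at 5000 cells per well; test concentration not given here.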 Conditions: higher = more signal.
The target of assay [20] is E3 ubiquitin-protein ligase XIAP (Homo sapiens) (UniProt P98170). Nature of the assay: small molecules binding XIAP protein – biophysical, small-molecule microarray, fluorescence 635 nm, primary screen (AID 1181).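 Further: score merges 667 nm emission and signal to noise over triplicate slides.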 The settings on record: higher = more signal.
Sequence of E3 ubiquitin-protein ligase XIAP (Homo sapiens) (P98170 whole entry, looked up): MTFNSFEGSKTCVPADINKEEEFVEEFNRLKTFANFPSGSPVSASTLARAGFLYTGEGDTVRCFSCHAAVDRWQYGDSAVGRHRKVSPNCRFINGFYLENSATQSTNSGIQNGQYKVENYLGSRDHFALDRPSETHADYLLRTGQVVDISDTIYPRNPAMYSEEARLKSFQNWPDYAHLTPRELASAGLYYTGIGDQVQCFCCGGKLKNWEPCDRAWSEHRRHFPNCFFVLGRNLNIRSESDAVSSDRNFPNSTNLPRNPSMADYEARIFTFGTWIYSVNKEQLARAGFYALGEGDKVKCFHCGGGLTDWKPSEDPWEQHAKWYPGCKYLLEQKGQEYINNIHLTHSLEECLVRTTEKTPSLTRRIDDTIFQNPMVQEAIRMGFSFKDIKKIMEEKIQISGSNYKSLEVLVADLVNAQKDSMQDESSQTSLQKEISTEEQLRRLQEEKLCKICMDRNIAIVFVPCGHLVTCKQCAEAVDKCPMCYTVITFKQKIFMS

Sequence of Dihydroorotate dehydrogenase (quinone), mitochondrial (Plasmodium falciparum (isolate 3D7)) (Q08210 whole entry, looked up): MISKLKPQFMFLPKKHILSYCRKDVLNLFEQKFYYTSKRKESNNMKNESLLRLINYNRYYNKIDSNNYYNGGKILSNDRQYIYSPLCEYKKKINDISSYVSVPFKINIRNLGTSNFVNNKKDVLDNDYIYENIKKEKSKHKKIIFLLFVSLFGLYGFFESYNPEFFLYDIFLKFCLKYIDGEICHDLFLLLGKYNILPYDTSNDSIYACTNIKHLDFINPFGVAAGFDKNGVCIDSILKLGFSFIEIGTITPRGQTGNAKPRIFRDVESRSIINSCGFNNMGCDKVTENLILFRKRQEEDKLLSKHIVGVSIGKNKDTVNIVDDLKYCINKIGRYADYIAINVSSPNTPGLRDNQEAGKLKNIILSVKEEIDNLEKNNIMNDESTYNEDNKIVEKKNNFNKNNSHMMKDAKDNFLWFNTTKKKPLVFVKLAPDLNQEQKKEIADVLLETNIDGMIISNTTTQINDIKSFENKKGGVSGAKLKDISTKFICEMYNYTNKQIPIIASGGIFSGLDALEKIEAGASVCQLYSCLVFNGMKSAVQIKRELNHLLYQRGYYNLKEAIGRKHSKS

Turning to `CCOC(=O)C1=CCC(c2cccc3ccccc23)N(S(=O)(=O)c2ccc(C)cc2)C1` (stereo not given), the z-score is -0.989 in assay [1]; -1 in assay [2]; -0.106 in assay [3]; -0.0257 in [4]; 0.291 in [5]; 1.98 in assay [6]. For the same compound, the z-score in [7] was -0.759 (inactive); in assay [8], -0.498; in assay [9], -1.64; in assay [10], -0.658 (inactive); in assay [11], -0.739; in [12], 0.66 (inactive). Besides, the z-score was -1.56 (inactive) in [13]; 0.518 (inactive) in assay [15]; -0.225 (inactive) in assay [16]; -0.601 (inactive) in assay [17]; 0.0759 (inactive) in assay [18]; -3.43 in assay [19]. The composite z-score was -0.384 (inactive) in [14] and 0.397 in assay [20].

For the compound `C=CCOC(=O)[C@@H]1[C@H]2C(=O)O[C@H](c3ccccc3)[C@H](c3ccccc3)N2[C@H](c2ccc(OCCOC(=O)[C@H]3C[C@H]4C(=O)N[C@@H](CCCCNC(C)=O)C(=O)N4[C@H]3c3ccc(O)cc3)cc2)[C@@]12C(=O)Nc1ccc(I)cc12`, the z-score is -0.778 in assay [1]; -0.796 in assay [2]; -0.931 in assay [3]; -0.989 in [4]; 0.572 in assay [5]; -0.422 in assay [6]. Further, the z-score was 0.725 (inactive) in [7]; -0.324 in [8]; -0.99 in [9]; 0.213 (inactive) in assay [10]; -0.0657 in [11]; 1.87 (inactive) in assay [12]. The z-score in assay [13] is -0.967 (inactive); in assay [15], 2.56 (inactive); in assay [16], 2.34 (inactive); in [17], -0.0715 (inactive); in assay [18], -0.649 (inactive); in assay [19], -0.145. The composite z-score was 0.626 (inactive) in assay [14] and -0.0566 in assay [20].

With `O=C/C=C/c1ccc(/C=C/c2ccccc2)cc1`, the z-score in [1] is 1; in assay [2] it was -0.111; in assay [3], -0.167; in [4] it was -3.21; in assay [5], -4.46; in assay [6], -0.228. Also, the z-score in [7] is 1.26 (inactive); in assay [8], -0.949; in assay [9], -2.1; in assay [10], 0.22 (inactive); in assay [11], 0.555; in assay [12], -16.4 (active). In addition, the z-score in assay [13] is 0.408 (inactive); in assay [15] it was 0.668 (inactive); in assay [16], -1.01 (inactive); in [17] it was 2.11 (inactive); in assay [18] it was 1.56 (inactive); in assay [19], -3.21. Also, the figures for the composite z-score in assay [14] and in [20] were -1.43 (inactive) and -0.242, respectively.

Regarding `Cc1cc(C)c(C(O)C2C=CC3C(=O)N(C)C(=O)C3N2N2CCCCC2)c(C)c1` (stereo not given), the z-score is -0.905 in assay [1]; -0.878 in [2]; -0.863 in assay [3]; -0.225 in assay [4]; -1.11 in assay [5]; -1.74 in assay [6]. For the same compound, the z-score is -0.721 (inactive) in [7]; 0.935 in [8]; 0.173 in [9]; 0.406 (inactive) in [10]; 0.0632 in assay [11]; 0.361 (inactive) in assay [12]. Besides, the z-score in [13] was -1.09 (inactive); in assay [15] it was 0.875 (inactive); in assay [16] it was -0.136 (inactive); in assay [17], -0.894 (inactive); in assay [18] it was -0.435 (inactive); in assay [19], -1.02. The composite z-score in [14] is -0.416 (inactive); in [20], 0.305.

Regarding `COCCCNC(=O)[C@@H]1c2ccccc2C(=O)N(CC23CC4CC(CC(C4)C2)C3)[C@H]1c1ccc(CO)cc1`, the z-score in [1] is 0.0071; in [2], 1.3; in [3], 0.0729; in assay [4], -0.193; in [5], -0.996; in assay [6], 1.12. Also, the z-score in assay [7] is -0.227 (inactive); in assay [8] it was 0.0172; in assay [9] it was 0.0814; in assay [10] it was 0.729 (inactive); in assay [11] it was 0.172; in assay [12] it was -0.323 (inactive). Besides, the z-score is -0.104 (inactive) in assay [13]; 0.87 (inactive) in assay [15]; 0.208 (inactive) in assay [16]; 0.0488 (inactive) in assay [17]; -0.543 (inactive) in [18]; 0.0917 in assay [19]. Also, the figures for the composite z-score in assay [14] and in [20] were 0.297 (inactive) and 0.03, respectively.

As to `N#Cc1ccc(NN2C(C(O)CCc3ccccc3)C=CC3C(=O)N(c4ccccc4)C(=O)C32)cc1` (stereo not given), the z-score was 0.422 in [1]; -0.191 in assay [2]; 1.18 in assay [3]; 0.197 in assay [4]; -0.0961 in assay [5]; -0.256 in [6]. For the same compound, the z-score in assay [7] is -0.0951 (inactive); in assay [8] it was 0.245; in assay [9], 0.419; in assay [10], 0.197 (inactive); in assay [11], -0.618; in [12], -0.333 (inactive). Further, the z-score in [13] is -0.611 (inactive); in assay [15], 1.01 (inactive); in [16], -1.97 (inactive); in assay [17], 0.143 (inactive); in [18], 0.7 (inactive); in [19] it was -0.152. The composite z-score in [14] was -2.09 (inactive); in assay [20], -0.127.

For `O=C1C2C=CC(C(O)c3ccccc3)N(n3cnnc3)C2C(=O)N1Cc1ccccc1` (stereo not given), the z-score is 0.668 in assay [1]; -0.0533 in assay [2]; 0.765 in assay [3]; 0.2 in [4]; -1.68 in assay [5]; 0.323 in [6]. The z-score in assay [7] was 0.129 (inactive); in assay [8], -0.605; in [9], 0.474; in assay [10] it was -1.05 (inactive); in assay [11], -0.362; in [12], -0.0402 (inactive). Further, the z-score in assay [13] is -0.468 (inactive); in [15] it was 1.87 (inactive); in [16], -1.08 (inactive); in assay [17] it was -0.456 (inactive); in [18] it was -1.03 (inactive); in assay [19], -0.974. In addition, the results for the composite z-score in assay [14] and in assay [20] were -1.03 (inactive) and 0.23, respectively.

Take `CCOC(=O)C[C@H]1[C@H](OC(=O)Cc2ccc3c(c2)OCO3)[C@@H](NC(=O)c2ccc3ccccc3c2)c2cc(OCCCO)ccc2N1C(=O)Cc1ccc(OC)cc1`: the z-score in assay [1] was 1.55; in assay [2] it was 1.08; in assay [3] it was 1.56; in assay [4], 0.956; in assay [5], 0.41; in [6], 1.66. Further, the z-score in [7] was -0.14 (inactive); in assay [8], -0.384; in assay [9], -1.1; in [10], -0.654 (inactive); in [11], 0.329; in [12] it was -0.566 (inactive). Moreover, the z-score in [13] was -0.162 (inactive); in assay [15], 0.0642 (inactive); in [16] it was -1.66 (inactive); in assay [17], 0.37 (inactive); in assay [18], 1.11 (inactive); in [19], 0.202. The composite z-score is -1.09 (inactive) in [14] and -0.0151 in assay [20].

`CC(C)NC(=O)[C@@]1(Cc2ccccc2I)c2ccccc2C(=O)N(C2CCCCC2)[C@H]1c1ccc(CO)cc1`: the z-score in [1] is 0.377; in [2], 0.967; in assay [3], -0.476; in [4], -0.533; in assay [5] it was -3.89; in assay [6] it was 1.54. Also, the z-score in assay [7] is -0.68 (inactive); in assay [8], -0.941; in assay [9] it was -1.36; in [10] it was 0.778 (inactive); in assay [11], 0.524; in assay [12] it was -0.557 (inactive). The z-score in assay [13] was 0.224 (inactive); in assay [15] it was 0.593 (inactive); in assay [16], 1.31 (inactive); in assay [17], 0.545 (inactive); in assay [18], 0.267 (inactive); in [19], 0.751. The composite z-score in [14] is -1.45 (inactive); in assay [20], 0.106.
